High-throughput results as filed in PubChem.
Nrf2 activator – qHTS of Nrf2 Activators; AREc32 ARE-luciferase reporter (MCF7-derived line), luminescence, 24 h; Potency, µM (highest dose often 46.1 µM), without a hit: at the top dose activation, actives largely listed as activators; 410,000 compounds, 0.31% hits; note: % of control where 0% means no effect; nearly all actives have a fitted effect of over 65% in size
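ARE activation measured as luciferase luminescence (Steady-Glo, 30 min RT) in AREc32_Fluc cells after 24 hr compound exposure at 37 deg C, 5% CO2; cells seeded overnight at 1000/well in OPTI-MEM, 5% FBS.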
A549 tox – Nrf2 qHTS screen for inhibitors: counterscreen for cytotoxicity; A549 ARE-Fluc cells, CellTiter-Fluor viability, 18-24 h; Potency, µM (highest dose often 46 µM), for inactives: at the highest dose activity change, negative = cytotoxicity, hits mostly inhibitors; 390,000 compounds, 0.16% hits; AID 504648, 2011; note: % is set by controls: 0 for no effect and ±100 for the full control effect
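Cytotoxicity counterscreen: CellTiter-Fluor fluorescence was measured in A549 ARE_Fluc cells after 18-24 h of compound exposure in a concentration series. The subsequent BugLite luminescent read reports ARE-luciferase activity.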
Nrf2 inh – Nrf2 qHTS screen for inhibitors. A549 ARE-Fluc reporter, luciferase luminescence, 18-24 h. Potency, µM (series often up to 46 µM), inactives show at the top dose activity change, negative = inhibition, actives largely listed as inhibitors. 360,000 compounds, 2.1% hits. AID 504444, 2011; note: % is set by controls: 0 for no effect and ±100 for the full control effect; nearly all actives have a fitted effect of over 60% in size
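Nrf2 activity is the BugLite luminescence, read 15 min after reagent at room temperature, following CellTiter-Fluor cytotoxicity readout (30 min, 37C). Compound titrations were applied for 18-24 h to 5000 A549 ARE_Fluc cells/well in 5% FBS OPTI-MEM.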
ELG1 DNA repair – qHTS screen for small molecules that inhibit ELG1-dependent DNA repair in human embryonic kidney (HEK293T) cells expressing luciferase-tagged ELG1 | HEK293T ELG1-luciferase reporter, luminescence, 16 h; DNA damage induced by 5-fluorouridine | Potency, µM (doses to about 46.1 µM), without a hit: top-dose activity change, negative = inhibition, hits mostly inhibitors | 330,000 compounds, 2.3% hits; note: % is set by controls: 0 for no effect and ±100 for the full control effect; nearly all actives have a fitted effect of over 55% in size
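Cells (2,000 per well) received 5-fluorouridine plus test compound or DMSO and were incubated 16 hr at 37 °C, 5% CO2. Luciferase activity was read by luminescence 30 min after ONE-Glo addition; signal suppression marked inhibition of damage-induced ELG1 function.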
ELG1 FLuc counter – qHTS screen for small molecules that inhibit ELG1-dependent DNA repair: Hit Confirmation in Cell-Based Luciferin Assay | cell-free firefly luciferase luminescence counter-screen, ViewLux | 350 compounds, 3% hits | Potency, µM (top dose mostly 46.1 µM), for the others: top-dose activity change, negative = inhibition, most hits filed as inhibitors | shares compounds with ELG1 DNA repair | AID 624247, 2012; note: % is set by controls: 0 for no effect and ±100 for the full control effect
ELG1 Luc conf – HTS assay for small molecules that inhibit ELG1-dependent DNA repair in human embryonic kidney (HEK293T) cells expressing luciferase-tagged ELG1: Hit Confirmation. shares compounds with ELG1 DNA repair. HEK293T ELG1-luciferase levels, luminescence; cells co-treated with 5-fluorouridine. Potency, µM (highest dose often 46.1 µM), for the others: at the top dose activity change, negative = inhibition, actives largely listed as inhibitors. 670 compounds, 68% hits. AID 624248, 2012; note: % is set by controls: 0 for no effect and ±100 for the full control effect; nearly all actives have a fitted effect of over 55% in size
ELG1 MMS Luc – MMS-stimulated human ELG1 repair inhibition, confirmed; shares compounds with ELG1 DNA repair; HEK293T luciferase-tagged ELG1 level, MMS stimulated; Potency, µM (series often up to 46.1 µM), for the others: at the highest dose activity change, negative = inhibition, usual class: inhibitors; 670 compounds, 53% hits; note: % is set by controls: 0 for no effect and ±100 for the full control effect; nearly all actives have a fitted effect of over 60% in size
ELG1 5-FU – qHTS screen for small molecules that inhibit ELG1-dependent DNA repair: Hit Confirmation with 5FU Viability | shares compounds with ELG1 DNA repair | Potency, µM (doses to about 46.1 µM), for inactives: at the top dose activity change, negative = viability loss, hits mostly cytotoxic | 670 tested, under 10 active | cell viability with 5-FU, ELG1-dependent repair;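 note: ELG1-luc HEK293T cells cotreated with 5-fluorouridine at 10 µM final; viability measured 16 h after compound addition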
ELG1 MMS viab – qHTS screen for small molecules that inhibit ELG1-dependent DNA repair: Hit Confirmation with MMS Viability | shares compounds with ELG1 DNA repair | Cell viability with MMS, ELG1-dependent DNA repair | Potency, µM (top dose mostly 46.1 µM), without a hit: at the highest dose activity change, negative = viability loss, actives largely listed as cytotoxic | 670 compounds, 33% hits | AID 624251, 2012;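 note: ELG1-luc HEK293T cells co-treated with 10 µM MMS; viability read 16 h after compound addition; % is set by controls: 0 for no effect and ±100 for the full control effect; nearly all actives have a fitted effect of over 60% in size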
Cell viab unstim – qHTS screen for small molecules that inhibit ELG1-dependent DNA repair: Hit Confirmation with Unstimulated Viability Assay; shares compounds with ELG1 DNA repair; cell viability counter-screen, unstimulated, luminescence; Potency, µM (doses to about 45.9 µM), for the others: at the top dose activity change, negative = loss of viability, hits mostly cytotoxic; 900 compounds, 8% hits;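 note: compound exposure lasted 16 hours before reading; % is set by controls: 0 for no effect and ±100 for the full control effect; nearly all actives have a fitted effect of over 55% in size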
FLuc biochem – qHTS screen for small molecules that inhibit ELG1-dependent DNA repair: Hit Confirmation in Biochemical Luciferin Assay. Potency, µM (highest dose often 57.5 µM), for inactives: at the top dose activity, negative = inhibition, most hits filed as inhibitors. AID 624253, 2012. 350 compounds, 10% hits. purified firefly luciferase, luminescence counter-screen. shares compounds with ELG1 DNA repair; note: % is set by controls: 0 for no effect and ±100 for the full control effect
An asterisk follows results filed as active; u = inconclusive; x = no result shown; [ ] = another dose, or the depositor's remark. Most compounds without a hit are left out; they make up all but 3.7% or so of the library. Calls come from the whole dose curve; as a rule, active = well fitted curve in the direction sought with a large enough effect; inconclusive = small, poorly fitted or top-dose-only effect, or another doubt; inactive = no such curve, though single readings can be large; an effect the other way counts as inactive or inconclusive. Potency is the fitted concentration of half-maximal effect.

SMILES	Nrf2 activator	A549 tox	Nrf2 inh	ELG1 DNA repair	Cell viab unstim	others
CCCCCCOC(=O)C(C#N)c1nc2ccccc2nc1N1CCOCC1 (configuration not stated)	-0.2%	1.2%	5.2%	u	x
CCOC(=O)c1cnc(-n2nc(C)cc2C)nc1Nc1ccc(O)cc1	0.1%	0.0%	-13.3%	4.11µM*	u	ELG1 Luc conf=3.53µM*;ELG1 MMS Luc=2.5µM*;ELG1 5-FU=-2.6%;ELG1 MMS viab=2.81µM*
O=c1nc2sc3ccccc3n2c(=O)n1-c1cccc(Cl)c1	5.5%	-6.9%	u	u	-5.3%	ELG1 FLuc counter=81.5%;FLuc biochem=-5.6%
O=c1c2[nH]c3ccccc3c2ncn1Cc1ccco1	9.1%	-5.9%	4.4%	u	x
CCCn1nc(C(=O)N2CCc3ccccc32)c2ccccc2c1=O	-0.1%	5.6%	-14.4%	u	x
COc1cc(C)c2c(=O)cc(-c3ccccc3)oc2c1	x	x	x	x	-6.4%
Cc1ccc(CN2c3ccccc3S(=O)(=O)c3ccccc32)cc1	5.2%	5.4%	-0.5%	x	x
COc1cc(NC(=O)C2CCCN(c3ncnc4c3nc3n4CCCCC3)C2)cc(OC)c1OC (configuration not stated)	2.3%	2.2%	u	1.83µM*	0.2%	ELG1 FLuc counter=9.5%;ELG1 Luc conf=4.45µM*;ELG1 MMS Luc=9.1%;ELG1 5-FU=u;ELG1 MMS viab=7.4%;FLuc biochem=0.7%
O=[S+]([O-])(c1ccc2c(c1)OCCO2)N1CCN([S+](=O)([O-])c2ccc(F)cc2Cl)CC1	x	1.0%	-19.6%	x	x
CC(=O)Nc1ccc(S(=O)(=O)Oc2ccc(N3C(=O)C4CCCCC4C3=O)cc2)cc1 (configuration not stated)	0.3%	-6.8%	u	5.3%	x
COc1ccc(OC)c(C2=Nn3c(nnc3-c3cc(OC)c(OC)c(OC)c3)SC2)c1	5.2%	4.5%	u	u	x
NC(=O)C1CCN(c2ccc(S(=O)(=O)N3CCC(Cc4ccccc4)CC3)cn2)CC1	-1.1%	-17.8%	1.64µM*	u	u	ELG1 Luc conf=-14.6%;ELG1 MMS Luc=1.99µM*;ELG1 5-FU=-10.3%;ELG1 MMS viab=2.5µM*
CS(=O)(=O)c1ccc(Cl)c(NC(=O)COC(=O)COc2ccc3c(c2)CCC3)c1	0.4%	9.0%	3.9%	-5.1%	x
